# In PubChem BioAssay (Tox21):
# Values joined by “and” are separate entries in the source; they are usually repeats but may differ in a detail not shown here. Identical values can stand only once. Inconclusive results are not listed. Values without a mark were called inactive. Active and inactive are the calls of the source. The call rests on the fitted dose curve; in most records, active means well fitted cell-killing curve with a large enough effect in the repeat runs; inconclusive means weak or mixed curves, or effect the other way; inactive means flat fitted curve, though single readings scatter.
# Test: cAMP Responsive Elements (CRE) small molecule agonists, cell-based qHTS assay: qHTS cell viability counter screen (AID 2060914);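 further: viability read after 3 h of compound exposure; nearly all actives have a fitted effect of over 50% in size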
# Conditions: CRE-bla HEK293T viability, CellTiter-Glo luminescence, 5 h; series mostly up to 92.4 µM; activity change, negative = cytotoxicity: at the top concentration
# Excerpt: National Center for Advancing Translational Sciences [NCATS]
# Division of Preclinical Innovation [DPI]
# U.S. Environmental Protection Agency [EPA]
# National Institutes of Environmental Health Sciences [NIEHS]
# National Toxicology Program [NTP]
# U.S. Food and Drug Administration [FDA]
# CREB (cyclic-AMP Responsive Element Binding Protein) is a cellular transcription factor. It binds to certain DNA sequences called cAMP Responsive Elements (CRE) and regulates the transcription of the genes. […] This cell line can be used to find agonists/antagonists of the cyclic AMP signaling pathway. The activation of the report gene under culture conditions can be detected by fluorescence intensity. This cell line has been used to screen the Tox21 10K compound library to identify agonists that induce oxidative stress. The cytotoxicity of the Tox21 compound library against the CRE-bla cell line was tested in parallel by measuring the cell viability using CellTiter-Glo assay (Promega, Madison, WI) in the same wells.
# Tox21 Assay Protocol Summary:
# CRE-bla Hek 293T cells were suspended in assay medium (DMEM containing 10% dialyzed FBS, 0.1 mM NEAA, 1 mM sodium pyruvate and 25 mM HEPES) and dispensed at 2,000 cells/5 uL /well into 1536-well black wall/clear bottom plates using a Multidrop Combi (ThermoFisher Scientific, Waltham, MA) dispenser. After the assay plates were incubated at 37 C/5% CO2 for 18 hrs, 23 nL of compounds dissolved in DMSO, positive controls or DMSO only was transferred to the assay plate by a pintool workstation (Kalypsys, San Diego, CA). After the plates were incubated at 37 C/5% CO2 for 3 hrs, 1 uL of LiveBLAzer B/G FRET substrate (Invitrogen, Carlsbad, CA) was added to each well using Bioraptr Flying Reagent Dispenser (FRD, Aurora Discovery, San Diego, CA). The plates were incubated at room temperature for 2 h, then fluorescence intensities were measured using an Envision plate reader (PerkinElmer, Shelton, CT) at Excitation 405nm, Emission 460nm and 530nm. The % activity was determined from the ratio of 460nm/530nm. For cell viability readout that measures cytotoxicity, 4 uL /well of CellTiter-Glo reagent was added into the assay plates using Bioraptr FRD. After 30 min incubation at room temperature, the luminescence intensity in the assay plates was measured using a ViewLux (PerkinElmer, Shelton, CT) plate reader.
# On the % scale 0 is the no-effect control and ±100 the full control effect; potency means the concentration at half of the fitted maximal effect.
Compound,"activity change, negative = cytotoxicity",Potency
CC(C[N+](C)(C)C)OC(N)=O (stereo not given),-1.03% [at 42.5 µM],
c1cc(N(CC2CO2)CC2CO2)ccc1Cc1ccc(N(CC2CO2)CC2CO2)cc1 (stereo not given),0.645%,
CC(CCl)OP(=O)(OC(C)CCl)OC(C)CCl (stereo not given),,inactive
N#Cc1ccc(C/C(=N/NC(=O)Nc2ccc(OC(F)(F)F)cc2)c2cccc(C(F)(F)F)c2)cc1,-6.25%,
O=C(O)c1cc(O)c2c(c1)C(=O)c1cccc(O)c1C2=O,0.496%,
CC(C)(O)CCC(C)(C)O,-5.39%,
CC12CCC(C(=O)C1=O)C2(C)C (stereo not given),-9.43%,
O=Cc1ccccc1S(=O)(=O)O,0.595%,
CC1=NN(c2ccccc2)C(=O)C1,,inactive
C=CC(=O)OCC(Br)CBr (stereo not given),1.14%,
Oc1cccc2cc3cccc(O)c3c(O)c12,1.35%,
CCOCCOCCOC(C)=O,9.37%,
CCCC[N+](C)(CCCC)CCCC,-6.39%,
CC(=O)Nc1cccc(C)c1,-9.95%,
CC[C@H]1OC(=O)[C@H](C)[C@@H](O[C@H]2C[C@@](C)(OC)[C@@H](O)[C@H](C)O2)[C@H](C)[C@@H](O[C@@H]2O[C@H](C)C[C@H](N(C)C)[C@H]2O)[C@](C)(OC)C[C@@H](C)C(=O)[C@H](C)[C@@H](O)[C@]1(C)O,-8.86%,
CC1(C)[C@@H]2CC[C@@]1(C)C(=O)C2,,inactive
CCCC(CCC)(C(=O)OCC)C(=O)OCC,-8.12% [at 42.5 µM],
Cc1cccc(Nc2ccncc2S(=O)(=O)NC(=O)NC(C)C)c1,8.67% [at 42.5 µM],
CC(=O)Nc1nnc(S(N)(=O)=O)s1,,inactive
NCCCN1CCN(CCCN)CC1,11.8%,

Compound,"activity change, negative = cytotoxicity",Potency
CC(C)Oc1ccc2c(=O)c(-c3ccccc3)coc2c1,,inactive
N=C(N)S(=O)O,2.78%,
Cc1ncc([N+](=O)[O-])n1CCO,,inactive
COc1cccc(O)c1O,2.17%,
NNS(=O)(=O)c1ccc(Oc2ccc(S(=O)(=O)NN)cc2)cc1,-24.4%,
C=CCCCCCCCCCCCCCCCC,-18.5% [at 8.39 µM],
C[C@]12CC[C@@H]3c4ccc(O)cc4CC[C@H]3[C@@H]1CC[C@@H]2O,,inactive
CCCCCCCCCC,-11.3%,
Cc1cc(Cc2cc(C)cc(C(C)(C)C)c2O)c(O)c(C(C)(C)C)c1,,34.6 µM (active) and 54.5 µM (active)
COc1ccc(Br)c(C)c1,4.88%,
CC(C)NCC(O)c1cc(O)cc(O)c1 (stereo not given),-4.3% [at 42.5 µM],
CSc1ccc(Oc2ccc(S(N)(=O)=O)cc2CN(C)C)cc1C,4.67%,
Cc1cccc(C)c1C,-4.11%,
NNC(=O)CCCCC(=O)NN,-3.76%,
C#CCOC(=O)[C@@H](C)Oc1ccc(Oc2ncc(Cl)cc2F)cc1,-1.33%,
O=C(O)CCC(=O)O,,inactive
COc1ccc(C(=O)CC(=O)c2ccc(C(C)(C)C)cc2)cc1,,inactive
CN(C)CCOC(=O)COc1ccc(Cl)cc1,,inactive
CC(C)C(=O)OCCc1ccccc1,9.62%,
CCn1cc(C(=O)O)c(=O)c2cc(F)c(N3CCN(C)CC3)cc21,12% [at 18.9 µM],
